BAZ2B block = BAZ2B (human) inhibition; Potency, µM (top dose mostly 114 µM), without a hit: at the highest dose activity change, negative = inhibition, actives largely listed as inhibitors; AlphaScreen BAZ2B-H3K14Ac peptide displacement; Q9UIF8; 360,000 compounds, 4.4% hits; further: on the % scale 0 is the no-effect control and ±100 the full control effect; nearly all actives have a fitted effect of over 60% in size
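AlphaScreen displacement of biotin-H3(5-23)K14Ac peptide (50 nM final) from BAZ2B (50 nM final) in PBS pH 7.4, 0.01% Tween-20; complex preformed 30 min RT, then compounds (top 110 uM) 30 min RT, beads 20 min dark.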
L3MBTL1 inh = inhibitors of human L3MBTL1; Q9Y468; AlphaScreen L3MBTL1–H3K9me1 peptide binding; AID 485360; Potency, µM (highest dose often 57.1 µM), without a hit: at the top dose activity, negative = inhibition, hits mostly inhibitors; 230,000 compounds, 0.66% hits; further: on the % scale 0 is the no-effect control and ±100 the full control effect; nearly all actives have a fitted effect of over 60% in size
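L3MBTL1 (50 nM) pre-complexed 30 min with biotinylated H3(1-15)K9me1 peptide (75 nM), then compounds added for 30 min at room temperature; AlphaScreen streptavidin donor/nickel chelate acceptor beads (10 ug/mL final) read after 30 min dark incubation.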
JMJD2A Tudor inh = JMJD2A Tudor domain (human) inhibition | O75164 | AlphaScreen JMJD2A-Tudor / H3K4me3 peptide binding | Potency, µM (highest dose often 114 µM), without a hit: at the highest dose activity change, negative = inhibition, most hits filed as inhibitors | 390,000 compounds, 4.4% hits | AID 504339; further: on the % scale 0 is the no-effect control and ±100 the full control effect; nearly all actives have a fitted effect of over 50% in size
HP1b chromo inh = HP1-beta chromodomain-methylated histone interaction inhibition; P83916; AlphaScreen HP1-beta / biotin-H3K9me3 peptide binding; Potency, µM (top dose mostly 114 µM), without a hit: at the top dose activity change, negative = inhibition, most hits filed as inhibitors; 390,000 compounds, 0.56% hits; further: nearly all actives have a fitted effect of over 70% in size
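HP1-beta protein (50 nM final) preincubated 30 min at room temperature with biotinylated H3(1-18)K9me3 peptide (50 nM) in PBS pH 7.4, 0.01% Tween-20, then compound added for 30 min. AlphaScreen streptavidin donor/nickel chelate acceptor beads (10 ug/mL final), 30 min dark, luminescence read.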
G9a inh = inhibitors of human histone lysine methyltransferase G9a | Q96KQ7 | G9a H3K9 monomethylation, AlphaScreen, 2 h | Potency, µM (series often up to 102 µM), inactives show at the highest dose activity, negative = inhibition, actives largely listed as inhibitors | 350,000 compounds, 8.8% hits; further: on the % scale 0 is the no-effect control and ±100 the full control effect; nearly all actives have a fitted effect of over 75% in size
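AlphaScreen detection with an anti-monomethyl H3K9 antibody quantified product after a 2 h room-temperature reaction containing 500 nM biotinylated H3K9 peptide, 20 µM SAM and 20 nM enzyme, which had been preincubated 15 min with compound.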
* hit, by the source's call; ? = inconclusive; / = no result shown; [ ] = remark or other dose. Hits are enriched below; roughly 11% of the tested compounds scored in any of these assays. The call rests on the fitted dose curve; in most records, active means well fitted inhibition curve with a large enough effect; inconclusive means small, poorly fitted or top-dose-only effect; inactive means no such curve, though single readings can be large or run the other way. Potency means the concentration at half of the fitted maximal effect.

SMILES	BAZ2B block	L3MBTL1 inh	JMJD2A Tudor inh	HP1b chromo inh	G9a inh
O=C(Oc1ccc(O)cc1)C12CC3CC(CC(C3)C1)C2	-20%	4%	56µM*	?	40µM*
Cc1ccc(CN(C)C(=O)CCc2nc3sc4c(c3c(=O)[nH]2)CCCC4)o1	-37%	/	71µM*	-10%	/
CCCSc1ncc(Cl)c(C(=O)Nc2ccc(S(=O)(=O)N3CCCCC3C)cc2)n1 (centres undefined)	-18%	/	-14%	22%	-15%[59 µM]
CC(C)OCCCNC1=C(Cl)C(=O)c2ccccc2C1=O	10µM*	-45%	40µM*	35µM*	/
CC(=O)N1CCC2(CC1)C/C(=N\NC(=S)Nc1ccccc1F)c1cc(O)ccc1O2	-33%	/	?	?	16µM*
Cc1cccc(NC(=O)c2ccc3c(O)c(S(=O)(=O)c4ccccc4)c(=O)[nH]c3c2)c1C	-24%	/	?	-5%	?
CN1CCN(Cc2cccc(Oc3ccccc3)c2)CC1	0%	/	-20%	18%	71µM*
Cc1ccc(NC(=O)c2ccncc2)cc1S(=O)(=O)N(C)C	11%	?	-6%	33%	50µM*
Cc1nc(C(=O)N(C)C)nn1-c1ccc(Cl)cc1Cl	8%	12%	-13%	3%	-36%
Cc1cc2ccccn2c1C(=O)c1nc(NCc2ccco2)ncc1Cl	?	-39%	?	-18%	?
COc1ccc(OC)c(CCNC(=O)c2nn(C)c3c2CSc2ccccc2-3)c1	1%	/	-6%	13%	-33%[59 µM]
CCOC(=O)/C=C/c1cc(F)c(S(=O)(=O)N2CCN(S(=O)(=O)c3ccc4c(c3)OCCO4)CC2)cc1F	/	/	-4%	/	/
O=C(CN1CCN(CC(=O)Nc2ccc(-c3ccccc3)cc2)CC1)Nc1ccc(F)cc1	-31%	/	-16%	-10%	35µM*
C=CCc1ccc(OCCN2CCc3ccccc3C2)c(OC)c1	50µM*	-5%	?	?	10µM*
COCCn1c(SCC(=O)N2CCCCC2)nc2ccccc2c1=O	-34%	2%	-12%	23%	?
C/C(=N\N=c1/scc(C)n1Cc1ccco1)c1cccc([N+](=O)[O-])c1	10µM*	?	25µM*	?	?
Cc1cc(S(=O)(=O)NCCc2csc(-c3cccc(F)c3)n2)ccc1F	24%	/	-2%	21%[57 µM]	11%[59 µM]
Cc1ccc(C)c(Cn2c3ccccc3c3cnn(CC(=O)NC(C)c4ccccc4)c(=O)c32)c1 (centres undefined)	-29%	/	-8%	13%	-11%[59 µM]
CN(C)CCCNc1oc(/C=C/c2ccc(F)cc2)nc1C#N	-9%	/	6%	43%	-28%[59 µM]
S=C(Nc1ccccc1)Nc1ccc2cn[nH]c2c1	-17%	19%	-16%	22%	/
CCOC(=O)c1c(C)oc2cc(Br)c(O)c(Br)c12	8%	-8%	-20%	23%	6.3µM*
c1ccc2c3c([nH]c2c1)C(C1CCCCC1)N(Cc1ncc[nH]1)CC3 (centres undefined)	?	-10%	?	-7%	45µM*
CC1CCN(CC(O)COC2CC(C)CC(C)(C)C2)CC1 (centres undefined)	/	/	6%	64%	/
O=C(N=C1SC2CS(=O)(=O)CC2N1c1ccccc1C(F)(F)F)C1CCCO1 (centres undefined)	-5%	/	9%	12%	50%
Cn1c(=O)n(C)c2cc(CNCc3ccccc3Cl)ccc21	-20%	/	0%	50%	6%[59 µM]
CN1CCc2c(sc3c2C(=O)NC(c2cccc(OC(=O)c4cccs4)c2)N3)C1 (centres undefined)	-37%	-7%	?	16%	40µM*
Cc1nn2c(-c3cccc(NC(=O)c4ccc(Cl)cc4)c3)nnc2c2ccccc12	-4%	/	-8%	28%	-34%[59 µM]
Cc1cc(Br)ccc1NC(=O)c1sc2nc3n(c(=O)c2c1C)CCCC3	18µM*	/	79µM*	68%	13µM*
CCOc1ccc(OCC)c(NS(=O)(=O)c2cc(-c3cc(C)no3)ccc2C)c1	-1%	/	-27%	23%	-14%[59 µM]

Source: PubChem (National Center for Advancing Translational Sciences (NCATS))
